# System: CDKL1
# Conditions: concentration: 1 μM, replicates: in singlicate; n = 1
# 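Also: KINOMEscan kinase panel screen.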
row,SMILES,%Inh [%]
1,COC(=O)c1c(-c2ccccc2)c2cc(C)ccc2c(=O)n1Cc1ccccc1,4
2,CCc1ccc(-c2ccc3c(c2)-c2nn(C)cc2S(=O)(=O)N3C)cc1,9
3,O=C(Nc1ccc2c(c1)OCO2)NC1CCN(c2ccnc(NCc3ccc(F)cc3)n2)CC1 [GSK1379859],9
4,Cc1nnc(-c2ccc(C)c(-c3ccc(C(=O)O)cc3)c2)o1 [GW608005],0
5,CCCNC(=O)Nc1ccc(Oc2ncnc3ccn(C)c23)cc1,0
6,CCC(=O)c1c(-c2ccccc2)c2cc(Cl)ccc2c(=O)n1Cc1cc(C(=O)NC2CC2)n(C)n1,0
7,COc1ccc(CNC(=O)NC2CCN(c3ccnc(Nc4ccc(F)cc4)n3)C2)cc1 (stereo not shown) [GSK1379706],10
8,CCC(=O)c1c(-c2ccccc2)c2cc(Cl)ccc2c(=O)n1Cc1cc(S(C)(=O)=O)n(CC(F)F)n1,0
9,COc1cccc(C2=C(Nc3cccc(C(=O)O)c3)C(=O)NC2=O)c1 [SB-390770],0
10,COc1cc(OC)cc(-c2cc3cnc(N)nc3nc2NC(=O)NC(C)(C)C)c1,0
11,Nc1ncnc2c1ncn2-c1cccc(F)c1 [SKF-97560],0
12,CN1C(=O)C(Nc2ccccc2)=C(c2ccccc2)C1=O [SB-300079],4
13,COc1cc2nccc(Nc3cccc(Oc4ccccc4)c3)c2cc1OC.Cl [GW284543],9
14,COc1ccc(-c2coc3ccc(-c4nnc(SCc5cccc(C#N)c5)o4)cc23)cc1,5
15,Cc1ccccc1COc1cc(-n2cnc3cc(Cl)ccc32)sc1C(N)=O [GW813349],34
16,Nc1ncnc2c1ncn2-c1cccc2ccccc12 [SKF-97184],33
17,COc1cc2nccc(Nc3ccc(OCc4ccc(NC(C)=O)cc4)cc3)c2cc1OC.Cl [GW440135],1
18,O=C(Nc1n[nH]c2cc(-c3ccccc3F)ccc12)C1CC1 [SB-733371],11
19,O=C(NCc1cccs1)c1cc(C(=O)c2c(Cl)cccc2Cl)c[nH]1 [GW823670],8

row,SMILES,%Inh [%]
1,COc1ccc(Nc2nccc(N3CCC(NS(=O)(=O)c4ccc(NC(C)=O)cc4)C3)n2)cc1 (stereo not shown) [GSK1379729],0
2,COC(=O)c1c(-c2ccccc2)c2cc(Br)ccc2c(=O)n1Cc1ccc(S(C)(=O)=O)cc1,0
3,COc1ccc(-c2cc3c(C)nc(N)nc3n([C@H]3CC[C@H](O)CC3)c2=O)cn1,0
4,Nc1n[nH]c2nnc(-c3ccccc3)c(-c3ccccc3)c12 [GW554060],0
5,CCS(=O)(=O)c1ccc(OC)c(Nc2ncc(-c3ccc(F)cc3)o2)c1.Cl [GW591947],14
6,Nc1n[nH]c2ncc(-c3ccccc3)cc12 [SB-517081],8
7,OCCCNc1nccc(-c2c(-c3cccc(C(F)(F)F)c3)nn3cc(C(F)(F)F)ccc23)n1 [GW630813],0
8,CCc1nc(-c2cccc(C)c2)c(-c2ccncc2)s1,33
9,CCC(=O)c1c(-c2ccccc2)c2cc(Cl)ccc2c(=O)n1Cc1cc(S(C)(=O)=O)n(CCC(C)(C)O)n1,10
10,Cc1ccc(Oc2ccc(Nc3ncnc4cc[nH]c34)cc2C)cn1,1
11,Nc1nccc2scc(-c3ccc4c(c3)CCN4C(=O)Cc3ccccc3)c12 [GSK2576924],7
12,Cc1cccc(-c2nc(Nc3ccc4c(cnn4C)c3)c3ccccc3n2)n1 [GW876731],0
13,COC(=O)c1c(-c2ccccc2)c2cc(Br)ccc2c(=O)n1Cc1ccc(NC(=O)CCC(=O)O)cc1,1
14,COc1ccc(-c2cc3c(C)nc(N)nc3n([C@H]3CC[C@H](OCCO)CC3)c2=O)cn1,10
15,O=C(Nc1n[nH]c2nc(-c3ccccc3)c(Br)cc12)C1CC1 [SB-708998],0
16,COc1cc2ncn(-c3cc(OCCCc4ccccc4)c(C(N)=O)s3)c2cc1OC [GSK205189],5
17,COc1cc(Nc2ccnc3ccc(C(F)(F)F)cc23)cc(OC)c1OC [GW577382],6
18,Cc1ccc(-c2ccc3c(ccc4sc5c(c43)NC[C@@H](C)N=C5N(C)C)n2)cn1,0

# — paper PMC5540273 (PLoS ONE, 2017)
